# Data published in paper PMC7862700, “An all-to-all approach to the identification of sequence-specific readers for epigenetic DNA modifications on cytosine”.
# Columns and labels:
# Test in all cases: DAPPL (digital affinity profiling via proximity ligation, sequencing); 10 mM Tris-HCl pH 7.5, 50 mM NaCl, 1 mM DTT, 4% glycerol, room temperature, 30 min; GST-TFs on glutathione beads, 16-mer random dsDNA library, 0.1% formaldehyde crosslink after washing; high values mean tight binding
# FLI1 = target: T1, FLI1 (Homo sapiens, UniProt Q01543 1-452); conditions: protein: recombinant; tags: N-terminal GST; dsDNA, one strand shown
# T1 sequence: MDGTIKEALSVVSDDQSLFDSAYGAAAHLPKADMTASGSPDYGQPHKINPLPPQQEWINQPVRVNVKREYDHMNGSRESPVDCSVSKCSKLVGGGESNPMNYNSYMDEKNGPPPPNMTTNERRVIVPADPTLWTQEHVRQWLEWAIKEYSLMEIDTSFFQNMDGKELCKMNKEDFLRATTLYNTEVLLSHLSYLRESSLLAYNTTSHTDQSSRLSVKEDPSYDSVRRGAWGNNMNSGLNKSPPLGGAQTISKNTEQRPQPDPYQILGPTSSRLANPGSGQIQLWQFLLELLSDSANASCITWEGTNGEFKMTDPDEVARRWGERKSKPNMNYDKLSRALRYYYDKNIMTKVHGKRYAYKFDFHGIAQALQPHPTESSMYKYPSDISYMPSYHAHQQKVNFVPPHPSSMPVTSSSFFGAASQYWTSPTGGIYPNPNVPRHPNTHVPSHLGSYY
# In short: (§1)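 Human transcription factors fused to GST were expressed in yeast, captured on glutathione beads, given DNA barcodes and pooled with a GST-only negative control. Pools were incubated with 200 nmole of a 16-mer random double-stranded DNA library in Tris/NaCl/DTT/glycerol buffer at room temperature for 30 min. They were then washed, crosslinked with 0.1% formaldehyde, proximity-ligated (BsaI/T4 ligase, 1 h, 37 °C), PCR-amplified and sequenced on an Illumina NextSeq500. Binding signal is each 6-mer's read frequency for a factor divided by its frequency for the GST control.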
# ELK1 = target: T2, ELK1 (Homo sapiens, UniProt P19419 1-428); conditions: protein: recombinant; tags: N-terminal GST; dsDNA, one strand shown
# T2 sequence: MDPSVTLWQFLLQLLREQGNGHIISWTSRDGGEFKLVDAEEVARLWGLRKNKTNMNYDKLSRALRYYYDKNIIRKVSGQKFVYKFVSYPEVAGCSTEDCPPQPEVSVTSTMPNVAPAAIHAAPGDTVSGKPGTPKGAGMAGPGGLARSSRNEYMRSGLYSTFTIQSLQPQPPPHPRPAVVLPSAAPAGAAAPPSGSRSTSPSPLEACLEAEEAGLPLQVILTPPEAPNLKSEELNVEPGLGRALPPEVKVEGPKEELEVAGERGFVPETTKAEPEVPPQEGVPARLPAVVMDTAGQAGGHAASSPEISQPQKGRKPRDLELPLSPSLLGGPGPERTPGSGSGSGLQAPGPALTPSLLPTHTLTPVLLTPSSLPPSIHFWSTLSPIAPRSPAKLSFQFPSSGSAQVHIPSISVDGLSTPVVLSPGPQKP
# In short: as §1
# GABPA = target: T3, GABPA (Homo sapiens, UniProt Q06546 1-454); conditions: protein: recombinant; tags: N-terminal GST; dsDNA, one strand shown
# T3 sequence: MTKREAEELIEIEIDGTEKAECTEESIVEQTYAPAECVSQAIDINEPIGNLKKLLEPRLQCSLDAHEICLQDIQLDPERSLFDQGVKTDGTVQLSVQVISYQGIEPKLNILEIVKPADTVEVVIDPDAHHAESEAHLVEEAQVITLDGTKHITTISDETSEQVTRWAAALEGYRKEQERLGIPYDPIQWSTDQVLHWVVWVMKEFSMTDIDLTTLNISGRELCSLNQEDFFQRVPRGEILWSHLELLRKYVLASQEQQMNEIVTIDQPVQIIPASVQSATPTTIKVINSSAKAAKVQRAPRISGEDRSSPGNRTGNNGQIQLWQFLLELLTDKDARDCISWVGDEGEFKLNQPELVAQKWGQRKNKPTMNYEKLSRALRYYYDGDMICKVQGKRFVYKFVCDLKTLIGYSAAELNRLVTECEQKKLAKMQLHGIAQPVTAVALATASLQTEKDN
# In short: as §1
# ERG = target: T4, ERG (Homo sapiens, UniProt P11308 1-479); conditions: protein: recombinant; tags: N-terminal GST; dsDNA, one strand shown
# T4 sequence: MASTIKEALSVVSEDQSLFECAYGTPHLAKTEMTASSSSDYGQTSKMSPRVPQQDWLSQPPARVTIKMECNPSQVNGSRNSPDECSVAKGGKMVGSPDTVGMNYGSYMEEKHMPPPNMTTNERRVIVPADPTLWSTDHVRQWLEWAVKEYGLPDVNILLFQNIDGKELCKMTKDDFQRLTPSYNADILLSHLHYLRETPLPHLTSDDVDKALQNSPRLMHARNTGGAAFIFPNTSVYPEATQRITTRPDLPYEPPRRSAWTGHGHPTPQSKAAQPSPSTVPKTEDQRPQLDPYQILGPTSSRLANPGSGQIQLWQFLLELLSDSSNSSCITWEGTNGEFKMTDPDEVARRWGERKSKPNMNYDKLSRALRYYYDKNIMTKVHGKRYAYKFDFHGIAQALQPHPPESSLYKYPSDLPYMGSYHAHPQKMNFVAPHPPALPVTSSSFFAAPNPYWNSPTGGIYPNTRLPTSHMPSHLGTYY
# In short: as §1
# ELF1 = ELF1 (Homo sapiens, UniProt P32519 1-619); conditions: protein: recombinant; tags: N-terminal GST; dsDNA, one strand shown
# In short: as §1
# EHF = target: T5, EHF (Homo sapiens, UniProt Q9NZC4 1-300); conditions: protein: recombinant; tags: N-terminal GST; dsDNA, one strand shown
# T5 sequence: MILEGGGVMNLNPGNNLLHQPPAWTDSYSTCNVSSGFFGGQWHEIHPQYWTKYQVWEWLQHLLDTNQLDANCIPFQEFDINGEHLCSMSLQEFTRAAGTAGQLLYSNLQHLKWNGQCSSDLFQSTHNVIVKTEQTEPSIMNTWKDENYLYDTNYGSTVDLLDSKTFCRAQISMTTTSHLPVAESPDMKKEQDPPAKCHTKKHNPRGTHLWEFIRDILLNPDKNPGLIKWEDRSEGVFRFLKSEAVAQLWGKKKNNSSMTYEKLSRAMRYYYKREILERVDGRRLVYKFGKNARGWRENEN
# In short: as §1
# SPI1 = SPI1 (Homo sapiens, UniProt P17947 1-270); conditions: protein: recombinant; tags: N-terminal GST; dsDNA, one strand shown
# In short: as §1
# SPIB = SPIB (Homo sapiens, UniProt Q01892 1-262); conditions: protein: recombinant; tags: N-terminal GST; dsDNA, one strand shown
# In short: as §1
# ELK3 = target: T6, ELK3 (Homo sapiens, UniProt P41970 1-407); conditions: protein: recombinant; tags: N-terminal GST; dsDNA, one strand shown
# T6 sequence: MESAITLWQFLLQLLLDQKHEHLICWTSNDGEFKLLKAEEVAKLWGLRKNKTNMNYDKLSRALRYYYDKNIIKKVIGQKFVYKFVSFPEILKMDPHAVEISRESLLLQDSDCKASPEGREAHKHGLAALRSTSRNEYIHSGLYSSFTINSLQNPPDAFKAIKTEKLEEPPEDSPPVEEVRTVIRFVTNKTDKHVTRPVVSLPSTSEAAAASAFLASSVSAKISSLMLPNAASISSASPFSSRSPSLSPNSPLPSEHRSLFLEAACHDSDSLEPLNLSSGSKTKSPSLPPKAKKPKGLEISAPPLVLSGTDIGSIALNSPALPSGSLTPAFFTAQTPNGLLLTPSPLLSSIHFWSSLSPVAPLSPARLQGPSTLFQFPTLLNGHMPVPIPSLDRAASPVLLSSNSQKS
# In short: as §1
# FEV = target: T7, FEV (Homo sapiens, UniProt Q99581 1-238); conditions: protein: recombinant; tags: N-terminal GST; dsDNA, one strand shown
# T7 sequence: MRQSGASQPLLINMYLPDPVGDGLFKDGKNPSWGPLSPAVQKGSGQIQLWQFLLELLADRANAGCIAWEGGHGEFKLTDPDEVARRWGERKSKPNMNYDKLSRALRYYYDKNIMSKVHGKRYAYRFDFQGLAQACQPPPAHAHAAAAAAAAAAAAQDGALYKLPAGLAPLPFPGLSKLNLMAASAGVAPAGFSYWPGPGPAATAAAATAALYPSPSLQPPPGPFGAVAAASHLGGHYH
# In short: as §1
# ETV5 = ETV5 (Homo sapiens, UniProt P41161 1-510); conditions: protein: recombinant; tags: N-terminal GST; dsDNA, one strand shown
# In short: as §1
# HSF1 = HSF1 (Homo sapiens, UniProt Q00613 1-529); conditions: protein: recombinant; tags: N-terminal GST; chain copies: 3; dsDNA, one strand shown
# In short: as §1
# SPIC = target: T8, SPIC (Homo sapiens, UniProt Q8N5J4 1-248); conditions: protein: recombinant; tags: N-terminal GST; dsDNA, one strand shown
# T8 sequence: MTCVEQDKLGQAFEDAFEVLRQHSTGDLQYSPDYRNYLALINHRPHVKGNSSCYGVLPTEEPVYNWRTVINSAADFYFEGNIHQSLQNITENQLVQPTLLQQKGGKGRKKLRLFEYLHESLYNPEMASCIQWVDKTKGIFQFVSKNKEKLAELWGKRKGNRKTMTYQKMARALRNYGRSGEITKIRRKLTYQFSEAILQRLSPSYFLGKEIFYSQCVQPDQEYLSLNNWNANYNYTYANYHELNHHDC
# In short: as §1
# ELF4 = ELF4 (Homo sapiens, UniProt Q99607 1-663); conditions: protein: recombinant; tags: N-terminal GST; dsDNA, one strand shown
# In short: as §1
# ELK4 = target: T9, ELK4 (Homo sapiens, UniProt P28324-2 1-405); conditions: protein: recombinant; tags: N-terminal GST; dsDNA, one strand shown
# T9 sequence: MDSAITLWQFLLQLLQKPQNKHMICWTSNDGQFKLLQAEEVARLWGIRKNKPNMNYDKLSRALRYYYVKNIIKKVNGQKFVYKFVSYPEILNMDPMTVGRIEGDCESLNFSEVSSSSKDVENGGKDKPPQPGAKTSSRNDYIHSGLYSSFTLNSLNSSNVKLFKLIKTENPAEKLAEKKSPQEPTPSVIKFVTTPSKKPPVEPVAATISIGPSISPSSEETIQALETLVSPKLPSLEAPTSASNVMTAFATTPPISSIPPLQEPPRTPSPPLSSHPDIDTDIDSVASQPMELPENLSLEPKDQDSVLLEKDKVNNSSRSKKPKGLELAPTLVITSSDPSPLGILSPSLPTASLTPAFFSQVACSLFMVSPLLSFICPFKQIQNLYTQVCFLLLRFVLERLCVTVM
# In short: as §1
# ETV2 = target: T10, ETV2 (Homo sapiens, UniProt O00321 1-342); conditions: protein: recombinant; tags: N-terminal GST; dsDNA, one strand shown
# T10 sequence: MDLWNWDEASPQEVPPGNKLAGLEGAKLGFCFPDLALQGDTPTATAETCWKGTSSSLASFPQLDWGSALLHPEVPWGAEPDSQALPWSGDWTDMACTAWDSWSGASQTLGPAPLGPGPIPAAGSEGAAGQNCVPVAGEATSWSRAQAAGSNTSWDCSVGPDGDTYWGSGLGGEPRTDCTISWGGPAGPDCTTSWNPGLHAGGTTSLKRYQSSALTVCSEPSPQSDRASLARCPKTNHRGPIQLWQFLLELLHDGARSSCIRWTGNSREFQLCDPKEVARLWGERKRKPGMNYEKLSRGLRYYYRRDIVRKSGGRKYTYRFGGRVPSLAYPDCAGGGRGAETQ
# In short: as §1
# ELF3 = target: T11, ELF3 (Homo sapiens, UniProt P78545 1-371); conditions: protein: recombinant; tags: N-terminal GST; dsDNA, one strand shown
# T11 sequence: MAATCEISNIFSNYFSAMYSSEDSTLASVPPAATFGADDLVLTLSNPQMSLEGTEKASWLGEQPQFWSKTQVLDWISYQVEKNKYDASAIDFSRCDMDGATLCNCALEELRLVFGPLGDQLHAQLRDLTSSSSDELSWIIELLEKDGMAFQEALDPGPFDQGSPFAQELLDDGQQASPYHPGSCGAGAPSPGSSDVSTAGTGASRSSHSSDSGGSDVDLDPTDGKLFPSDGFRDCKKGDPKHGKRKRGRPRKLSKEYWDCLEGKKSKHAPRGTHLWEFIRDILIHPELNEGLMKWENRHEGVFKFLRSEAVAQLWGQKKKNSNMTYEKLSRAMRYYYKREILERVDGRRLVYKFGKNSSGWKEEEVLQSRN
# In short: as §1
# CRX = CRX (Homo sapiens, UniProt O43186 1-299); conditions: protein: recombinant; tags: N-terminal GST; dsDNA, one strand shown
# In short: as §1
# ETV1 = ETV1 (Homo sapiens, UniProt P50549 1-477); conditions: protein: recombinant; tags: N-terminal GST; dsDNA, one strand shown
# In short: as §1
# Sequence of CRX (O43186 whole entry): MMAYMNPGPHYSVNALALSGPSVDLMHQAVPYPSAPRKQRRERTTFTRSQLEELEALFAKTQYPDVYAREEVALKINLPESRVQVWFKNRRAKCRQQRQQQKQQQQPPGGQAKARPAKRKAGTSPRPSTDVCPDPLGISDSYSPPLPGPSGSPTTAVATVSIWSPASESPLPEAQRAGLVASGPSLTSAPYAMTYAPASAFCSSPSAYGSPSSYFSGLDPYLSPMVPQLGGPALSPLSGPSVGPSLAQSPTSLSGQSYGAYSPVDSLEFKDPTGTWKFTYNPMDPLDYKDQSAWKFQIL
# Sequence of ELF4 (Q99607 whole entry): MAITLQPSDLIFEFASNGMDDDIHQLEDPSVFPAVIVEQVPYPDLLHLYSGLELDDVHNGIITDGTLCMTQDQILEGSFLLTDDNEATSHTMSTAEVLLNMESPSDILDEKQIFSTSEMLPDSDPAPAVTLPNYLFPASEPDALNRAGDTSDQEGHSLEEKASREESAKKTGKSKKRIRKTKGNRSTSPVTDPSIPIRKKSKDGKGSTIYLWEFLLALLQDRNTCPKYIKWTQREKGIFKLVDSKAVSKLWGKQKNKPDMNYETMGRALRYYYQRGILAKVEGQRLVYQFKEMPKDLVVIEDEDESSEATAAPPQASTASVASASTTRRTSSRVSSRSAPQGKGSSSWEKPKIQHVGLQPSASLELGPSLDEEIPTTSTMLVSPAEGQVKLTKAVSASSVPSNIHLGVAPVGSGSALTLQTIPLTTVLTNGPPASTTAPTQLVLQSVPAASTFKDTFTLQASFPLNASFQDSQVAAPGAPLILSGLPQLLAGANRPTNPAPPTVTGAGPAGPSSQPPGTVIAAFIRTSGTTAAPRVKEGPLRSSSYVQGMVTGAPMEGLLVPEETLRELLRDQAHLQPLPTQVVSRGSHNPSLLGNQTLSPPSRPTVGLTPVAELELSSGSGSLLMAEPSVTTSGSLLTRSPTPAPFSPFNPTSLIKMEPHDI
# Sequence of ELF1 (P32519 whole entry): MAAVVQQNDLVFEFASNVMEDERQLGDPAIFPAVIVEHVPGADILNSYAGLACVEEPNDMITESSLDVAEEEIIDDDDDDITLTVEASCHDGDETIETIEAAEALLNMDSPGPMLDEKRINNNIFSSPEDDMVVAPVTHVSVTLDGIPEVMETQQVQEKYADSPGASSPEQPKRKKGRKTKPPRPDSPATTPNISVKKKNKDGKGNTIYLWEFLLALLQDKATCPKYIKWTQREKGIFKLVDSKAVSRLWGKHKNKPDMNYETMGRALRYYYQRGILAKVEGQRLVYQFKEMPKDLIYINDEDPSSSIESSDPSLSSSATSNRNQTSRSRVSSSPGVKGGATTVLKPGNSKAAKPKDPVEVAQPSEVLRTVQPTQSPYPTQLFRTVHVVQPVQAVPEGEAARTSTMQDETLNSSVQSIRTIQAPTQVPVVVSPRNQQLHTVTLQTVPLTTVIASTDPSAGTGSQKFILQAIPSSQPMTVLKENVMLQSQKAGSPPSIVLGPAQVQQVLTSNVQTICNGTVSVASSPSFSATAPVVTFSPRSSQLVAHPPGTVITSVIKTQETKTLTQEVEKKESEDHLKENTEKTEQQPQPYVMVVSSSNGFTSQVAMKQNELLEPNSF
# Sequence of ETV1 (P50549 whole entry): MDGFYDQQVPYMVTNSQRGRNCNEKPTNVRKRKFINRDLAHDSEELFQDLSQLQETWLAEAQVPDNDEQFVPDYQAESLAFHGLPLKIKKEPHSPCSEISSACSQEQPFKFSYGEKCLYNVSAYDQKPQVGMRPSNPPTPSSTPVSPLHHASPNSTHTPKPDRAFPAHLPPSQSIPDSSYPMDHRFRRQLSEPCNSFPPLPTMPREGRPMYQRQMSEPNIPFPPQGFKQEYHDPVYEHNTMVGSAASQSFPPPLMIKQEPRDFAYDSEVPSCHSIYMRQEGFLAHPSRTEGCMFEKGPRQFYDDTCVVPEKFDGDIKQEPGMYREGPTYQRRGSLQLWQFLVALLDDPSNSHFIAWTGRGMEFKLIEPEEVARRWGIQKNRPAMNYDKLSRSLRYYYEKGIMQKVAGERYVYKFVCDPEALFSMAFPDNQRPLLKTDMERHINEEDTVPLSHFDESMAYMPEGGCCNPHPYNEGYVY
# Sequence of HSF1 (Q00613 whole entry): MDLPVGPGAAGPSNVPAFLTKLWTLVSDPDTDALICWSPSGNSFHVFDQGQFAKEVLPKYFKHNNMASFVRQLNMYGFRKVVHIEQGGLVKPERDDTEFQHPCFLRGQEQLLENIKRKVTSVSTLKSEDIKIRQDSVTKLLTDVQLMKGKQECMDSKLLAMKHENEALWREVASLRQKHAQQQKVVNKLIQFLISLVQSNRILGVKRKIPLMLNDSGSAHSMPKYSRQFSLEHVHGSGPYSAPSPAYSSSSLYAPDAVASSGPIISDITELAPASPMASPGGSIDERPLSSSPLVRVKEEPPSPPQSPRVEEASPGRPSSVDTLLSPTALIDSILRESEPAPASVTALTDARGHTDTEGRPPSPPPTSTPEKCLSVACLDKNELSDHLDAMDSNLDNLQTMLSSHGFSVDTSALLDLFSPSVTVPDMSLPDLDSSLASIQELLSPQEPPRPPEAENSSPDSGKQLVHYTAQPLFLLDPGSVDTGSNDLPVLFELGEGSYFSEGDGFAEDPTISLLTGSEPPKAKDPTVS
# Sequence of SPIB (Q01892 whole entry): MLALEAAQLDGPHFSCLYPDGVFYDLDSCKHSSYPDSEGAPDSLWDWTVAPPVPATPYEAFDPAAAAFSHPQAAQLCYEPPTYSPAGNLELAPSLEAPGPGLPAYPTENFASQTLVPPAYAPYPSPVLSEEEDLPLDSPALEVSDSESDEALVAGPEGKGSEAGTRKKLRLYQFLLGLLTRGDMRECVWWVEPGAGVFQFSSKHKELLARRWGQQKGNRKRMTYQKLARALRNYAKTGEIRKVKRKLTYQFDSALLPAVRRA
# Sequence of ETV5 (P41161 whole entry): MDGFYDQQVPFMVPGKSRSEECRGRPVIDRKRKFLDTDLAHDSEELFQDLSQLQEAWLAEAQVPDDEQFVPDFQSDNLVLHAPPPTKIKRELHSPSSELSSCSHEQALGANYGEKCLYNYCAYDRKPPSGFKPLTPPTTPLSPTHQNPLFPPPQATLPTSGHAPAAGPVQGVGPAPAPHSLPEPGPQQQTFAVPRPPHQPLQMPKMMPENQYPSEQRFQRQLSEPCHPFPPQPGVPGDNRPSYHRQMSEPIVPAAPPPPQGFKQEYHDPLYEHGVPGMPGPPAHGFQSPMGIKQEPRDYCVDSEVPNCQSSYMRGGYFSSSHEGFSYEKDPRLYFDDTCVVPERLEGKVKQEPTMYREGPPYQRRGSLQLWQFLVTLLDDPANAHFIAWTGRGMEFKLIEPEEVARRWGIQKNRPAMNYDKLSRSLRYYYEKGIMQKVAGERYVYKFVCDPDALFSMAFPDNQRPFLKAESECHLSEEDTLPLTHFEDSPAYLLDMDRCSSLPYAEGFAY
sequence,measurement,setting,value
TACACT,binding signal,FLI1,"1.41 fold enrichment (6-mer frequency, TF over GST control)"
same,binding signal,ELK1,"1.57 fold enrichment (6-mer frequency, TF over GST control)"
same,binding signal,GABPA,"1.51 fold enrichment (6-mer frequency, TF over GST control)"
same,binding signal,ERG,"1.58 fold enrichment (6-mer frequency, TF over GST control)"
same,binding signal,ELF1,"1.5 fold enrichment (6-mer frequency, TF over GST control)"
same,binding signal,EHF,"1.62 fold enrichment (6-mer frequency, TF over GST control)"
same,binding signal,SPI1,"1.54 fold enrichment (6-mer frequency, TF over GST control)"
same,binding signal,SPIB,"1.5 fold enrichment (6-mer frequency, TF over GST control)"
same,binding signal,ELK3,"1.51 fold enrichment (6-mer frequency, TF over GST control)"
same,binding signal,FEV,"1.5 fold enrichment (6-mer frequency, TF over GST control)"
same,binding signal,ETV5,"1.5 fold enrichment (6-mer frequency, TF over GST control)"
same,binding signal,HSF1,"1.31 fold enrichment (6-mer frequency, TF over GST control)"
same,binding signal,SPIC,"1.58 fold enrichment (6-mer frequency, TF over GST control)"
same,binding signal,ELF4,"1.42 fold enrichment (6-mer frequency, TF over GST control)"
same,binding signal,ELK4,"1.53 fold enrichment (6-mer frequency, TF over GST control)"
same,binding signal,ETV2,"1.46 fold enrichment (6-mer frequency, TF over GST control)"
same,binding signal,ELF3,"1.36 fold enrichment (6-mer frequency, TF over GST control)"
same,binding signal,CRX,"1.35 fold enrichment (6-mer frequency, TF over GST control)"
same,binding signal,ETV1,"1.59 fold enrichment (6-mer frequency, TF over GST control)"
